Data from PubChem BioAssay AID2314 (National Center for Advancing Translational Sciences (NCATS), 2010).
Out of some 300,000 compounds screened, about 37,000 (12%) were called active. Rule as the data show it: active = max response mostly above about 13% (no sharp cut-off); inactive = mostly below about 14%. Only a selection was taken, and actives are over-represented in it overall.

test: Cycloheximide Counterscreen for Small Molecule Inhibitors of Shiga Toxin; conditions: cell reporter, cycloheximide protein synthesis inhibition counterscreen; active compounds read high; also: read at 38.3 µM for the half of the compounds with a filed dose; 0% is about no effect

Row | Structure (SMILES) | max response
1 | O=C(Nc1nnc(C2=COCCO2)o1)c1ccc([N+](=O)[O-])s1 | -2.32% (inactive)
2 | Cc1ccc(C(=O)Nc2nnc(-c3ccncc3)s2)o1 | 0.697% (inactive)
3 | c1cnc(N2CCN(c3ccc4ccccc4n3)CC2)nc1 | 53% (active)
4 | CSc1ncccc1C(=O)NCc1ccccc1Cl | 2.57% (inactive)
5 | O=S(=O)(Nc1ccc(OC(F)(F)F)cc1)c1cccc2nonc12 | -2.47% (inactive)
6 | O=C1CCCN2N=C(SCC(=O)Nc3ccc(Br)cc3)SC2=N1 | 7.4% (inactive)
7 | Cc1cccc(N2C(=O)c3cccnc3C2=O)c1 | 7.77% (inactive)
8 | CC(C)OC(=O)CN1C(=O)c2ccccc2C1=O | 0.757% (inactive)
9 | C=CCc1cccc2cc(C(=O)Nc3ccc(NC(C)=O)cc3)c(=O)oc12 | 7.03% (inactive)
10 | COc1cccc(CNC(=O)CCC2CCCN(C(=O)c3ccc(F)c(Cl)c3)C2)c1 (centres undefined) | 0.816% (inactive)
11 | Cc1ccc(-n2c(SCC(=O)Nc3ccc4c(c3)OCO4)nnc2-c2ccoc2C)cc1 | -6.42% (inactive)
12 | COc1ccc(CN2CCCC(C(=O)N3CCCCC3)C2)cc1 (centres undefined) | -1.73% (inactive)
13 | Cc1ccc(-n2c(C)cc(/C=C(\C#N)C(=O)NCC3CCCO3)c2C)cc1 (centres undefined) | 50.5% (active)
14 | CCOC(=O)c1c(NC(=O)C2CCN(S(=O)(=O)c3ccc(Cl)cc3)CC2)sc2c1CCCC2 | 25.4% (active)
15 | Cc1ccc2c(cnn2C(=O)CCC(=O)NC2CCCC2)c1 | 1.35% (inactive)
16 | O=C(Nc1ccc(S(=O)(=O)N2CCc3ccccc3C2)cc1)c1ccccc1 | -1.47% (inactive)
17 | O=C(O)c1ccc2c(=O)n3c(nc2c1)/C(=C/c1ccc(Cl)c([N+](=O)[O-])c1)CC3 | -1.06% (inactive)
18 | COc1ccc(NC(=O)Cn2c(-c3ccc(OC)cc3)cn(-c3ccc(C)cc3)c2=O)cc1 | 27.2% (active)
19 | Cc1ccc(NC(=O)CCN2C(=O)c3ccccc3C2=O)cc1C | -2.39% (inactive)
20 | CC(C)(C)C(=O)OCc1nc(-c2ccc(O)c(O)c2)cs1 | 5.11% (inactive)
21 | CSc1ccccc1NC(=O)CN(C)CC(=O)Nc1cccc(Br)c1 | 1.62% (inactive)
22 | COc1cccc(CNC(=O)CN(C)S(=O)(=O)c2ccc3c(c2)c(=O)n(C)c(=O)n3C)c1 | -2.54% (inactive)
23 | O=C(O)c1ccc(S(=O)(=O)N2CCC(Cc3ccccc3)CC2)cc1 | -8.01% (inactive)
24 | COc1ccc2cc(C(=O)C3CCCN(C(=O)c4sc(C)nc4C)C3)ccc2c1 (centres undefined) | 15.7% (inactive)
25 | NC(=O)C1CCN(C(=O)COc2ccc3c4c(c(=O)oc3c2)CCC4)CC1 | -1.44% (inactive)
26 | Cc1cc(N2CCCC2)n2nc(C)c(-c3ccccc3)c2n1 | 6.19% (inactive)
27 | Cc1cc2oc(=O)cc(CN(C)Cc3ccc(OC(F)F)cc3)c2cc1Cl | -1.16% (inactive)
28 | Cc1ccc(-c2cc(N)on2)cc1 | 21% (active)
29 | CCOc1ccc(NC(=O)CCS(=O)(=O)c2ccc3c(c2)CCCN3C(=O)CC)cc1 | -2.69% (inactive)
